The list is not random: actives were taken first. Their share in the collection is about 9.2%.
FLuc counter: qHTS profiling assay for firefly luciferase inhibitor/activator using purifed enzyme and Km concentrations of substrates (counterscreen for miR-21 project); Luciferin 4-monooxygenase (Photinus pyralis), P08659; purified FLuc, Km substrates, luminescence inhibition; Potency, µM (titrated, usually from 57.5 µM), inactives show top-dose activity change, negative = inhibition, most hits filed as inhibitors; actives 6.9% (n = 360,000);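 further: plate controls were vehicle for no effect and reference inhibitor for full effect; nearly all actives have a fitted effect of over 55% in size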
Target sequence (P08659 whole entry, looked up): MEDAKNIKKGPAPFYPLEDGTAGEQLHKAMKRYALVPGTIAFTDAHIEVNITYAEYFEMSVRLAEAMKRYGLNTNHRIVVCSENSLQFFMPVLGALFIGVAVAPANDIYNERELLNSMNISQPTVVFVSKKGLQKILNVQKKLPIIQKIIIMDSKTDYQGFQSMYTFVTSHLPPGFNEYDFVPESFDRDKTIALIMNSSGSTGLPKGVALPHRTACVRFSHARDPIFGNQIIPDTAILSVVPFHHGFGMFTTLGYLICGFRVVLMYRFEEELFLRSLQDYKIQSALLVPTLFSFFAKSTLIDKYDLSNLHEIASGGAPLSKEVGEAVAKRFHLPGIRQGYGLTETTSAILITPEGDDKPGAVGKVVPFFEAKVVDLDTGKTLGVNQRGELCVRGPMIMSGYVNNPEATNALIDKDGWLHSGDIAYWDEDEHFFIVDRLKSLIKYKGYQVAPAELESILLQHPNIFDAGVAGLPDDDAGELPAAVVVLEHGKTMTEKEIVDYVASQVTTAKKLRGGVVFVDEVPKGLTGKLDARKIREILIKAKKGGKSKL
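Purified P. pyralis luciferase, 10 nM final, with Km-level 10 uM D-luciferin and 10 uM ATP in 50 mM Tris acetate pH 7.5, 10 mM Mg acetate, 0.01% Tween-20, 0.05% BSA; 6-point qHTS titration about 60 µM downward; luminescence read.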
SMN2 splice enh: qHTS Assay for Enhancers of SMN2 Splice Variant Expression; AID 1458, 2008; Potency, µM (highest dose often 46.1 µM), for the others: top-dose activity change, positive = activation, hits mostly activators; actives 2.8% (n = 210,000); HEK293 SMN2-luciferase splicing reporter, luminescence, 30-36 h; further: % of control where 0% means no effect; nearly all actives have a fitted effect of over 55% in size
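HEK293 cells carry an SMN2 […]–luciferase reporter in which exon 7 inclusion puts luciferase in frame. Cells were plated 10-12 h before compound addition, then incubated 30-36 h at 37C. ONE-Glo luminescence was read; sodium butyrate at 4.5 mM final served as control.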
ELG1 DNA repair: qHTS screen for small molecules that inhibit ELG1-dependent DNA repair in human embryonic kidney (HEK293T) cells expressing luciferase-tagged ELG1; HEK293T ELG1-luciferase reporter, luminescence, 16 h; DNA damage induced by 5-fluorouridine; Potency, µM (highest dose often 46.1 µM), without a hit: at the top dose activity change, negative = inhibition, actives largely listed as inhibitors; actives 2.3% (n = 330,000); further: on the % scale 0 is the no-effect control and ±100 the full control effect; nearly all actives have a fitted effect of over 55% in size
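5-Fluorouridine DNA damage + compound/DMSO, 2,000 cells/well, 16 h, 37 °C/5% CO2. ONE-Glo, 30 min RT, luminescence. Readout = decrease in reporter signal.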
NPC1 prom act: qHTS Assay for NPC1 Promoter Activators; Huh7 NPC1 promoter luciferase reporter, 24 h; Potency, µM (titrated, usually from 9.22 µM), without a hit: at the highest dose activation, actives largely listed as activators; actives 2.4% (n = 320,000); AID 485313, 2010; further: % of control where 0% means no effect; nearly all actives have a fitted effect of over 60% in size
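Luminescence read-out of NPC1 promoter-driven luciferase in stably transfected Huh7 cells; compounds delivered in DMSO and left 24 h at 37C, 5% CO2, qHTS titration format.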
Rab9 prom act: qHTS Assay for Rab9 Promoter Activators; Huh7 Rab9 promoter-luciferase reporter, luminescence, 24 h; Potency, µM (series often up to 9.22 µM), for the others: top-dose activation, negative = inhibition, most hits filed as activators; actives 2.8% (n = 320,000); further: % of control where 0% means no effect; nearly all actives have a fitted effect of over 60% in size
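Huh7 cells stably carrying Rab9 promoter–luciferase reporter, plated 1500 cells/well, compound added after 2 h and incubated 24 h at 37 °C; luciferase luminescence then read after 10 min with detection reagent.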
ELG1 genotoxic: qHTS screen for small molecules that induce genotoxicity in human embryonic kidney (HEK293T) cells expressing luciferase-tagged ELG1. Potency, µM (doses to about 46 µM), inactives show at the highest dose activity change, positive = activation, most hits filed as activators. HEK293T ELG1-luciferase reporter, luminescence, 16 h. actives 1.3% (n = 330,000); further: % of control where 0% means no effect; nearly all actives have a fitted effect of over 60% in size
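HEK293T cells expressing luciferase-tagged ELG1 were treated with compound or DMSO for 16 hr at 37°C. Luciferase activity was then read after 30 min with ONE-Glo at room temperature; rising signal flags genetic stress.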
* marks the source's active call; other numbers are inactive results; ? = inconclusive; . = no result given; ! = a repeat was not active; [ ] = remark or other dose. The call rests on the fitted dose curve; in most records, active means well fitted curve in the direction sought with a large enough effect; inconclusive means small, poorly fitted or top-dose-only effect, or another doubt; inactive means no such curve, though single readings can be large; an effect the other way counts as inactive or inconclusive. Potency means the concentration at half of the fitted maximal effect.

SMILES	FLuc counter	SMN2 splice enh	ELG1 DNA repair	NPC1 prom act	Rab9 prom act	ELG1 genotoxic
COc1ccc(Nc2nc(N)nc(SCc3nnc(C)s3)n2)cc1	23.9µM*	?	?	26.2%	?	?
CCCNC(=O)c1cc(-c2ccc(OC)cc2)on1	2.39µM*	10µM*	?	0.891µM*	2.82µM*	4.61µM*
COc1ccc(N(C)C(=O)c2cc3c(s2)-c2ccc(Cl)cc2S(=O)(=O)C3)c(OC)c1	-0.8%	.	20.6µM*	-14.7%	-8.0%	-4.5%[9.26 µM]
O=C(NCCC1=CCCCC1)c1ccc([N+](=O)[O-])cc1	5.36µM*	2.82µM*	?	1.12µM*	0.631µM*	?
CCOC(=O)c1oc2cc(O)c(CC)cc2c(=O)c1-c1cscn1	-18.5%	13.6%	3.5%	0.8%	-6.2%	1.6%
CCN(CC)CCn1c(-c2ccccc2)nc2c(NCCOC)nc(C)nc21	.	-14.7%	.	.	.	.
c1ccc(Nc2nc(NCC3CCCO3)c3ccccc3n2)cc1 (centres undefined)	?	-60.6%	?	-8.8%	-3.8%	-10.4%
CC1=NN(c2ccccc2)C(=O)C1/C=C1/NC(=S)NC1=O (centres undefined)	16.9µM*	.	-0.5%	1.2%	9.6%	-0.9%
CCn1cnc2c(Nc3cc(F)cc(F)c3)nc(C#N)nc21	1.0%	.	?	16.4%	-7.0%	2.1%
C/C(=N\NC(=O)c1ccc(F)cc1)c1cccc(NC(=O)c2cccc(F)c2)c1	-18.1%	.	-10.2%	5.1%	5.0%	-8.4%
Cc1ccc(CNc2ncnc3c2cnn3-c2ccccc2)cc1	-12.5%	-18.5%	23.6%	5.0%	16.0%	7.2%
COc1ccc(/C=N/NC(=O)c2ccccc2O)cc1Cn1nnc2ccccc21	21.3µM*	.	-2.5%	0.2%	0.6%	1.2%
Cn1c(=O)c2c(-c3ccccc3)n(-c3cccc(C#N)c3)cc2n(C)c1=O	-6.9%	1.6%	.	.	.	.
CCOc1ccc(NC(=O)CCC(=O)Nc2nnc(CC)s2)cc1	-0.9%	.	0.0%	19.0%	-0.8%	15.8%
Cc1ccc(NC(=O)Nc2ccc(F)cc2)cc1Cl	2.69µM*	?	?	?	?	12.4%
Cc1c(NS(=O)(=O)c2ccc(C(=O)NCc3ccccc3)cc2)c(=O)n(-c2ccccc2)n1C	-0.5%	5.5%	-1.1%	-7.3%	1.4%	-3.1%
Cc1ccc(Nc2n[nH]c(C)c2[N+](=O)[O-])cc1	19µM*	17.8µM*	?	2.82µM*	3.55µM*	19.2%
Cc1ccc2nc(-c3cccc(N)c3)oc2c1	0.213µM*	?	?	0.891µM*	3.55µM*	1.64µM*
CCOc1cc(-c2nc(-c3ccccc3)c(-c3cc([N+](=O)[O-])ccc3C)[nH]2)ccc1O	5.4%	-2.0%	.	.	.	.
CN(c1ccc([N+](=O)[O-])cc1/C=N/NC(=O)COc1ccccc1)C1CCCCC1	-2.1%	-10.3%	-11.0%	-4.1%	-2.5%	-0.5%
Cc1ccccc1CNC(=O)Nc1ccc2c(c1)N(C)C(=O)c1ccccc1S2	-1.0%	.	.	.	.	.
O=C(Nc1ccc(Cl)c(S(=O)(=O)N2CCOCC2)c1)c1ccc2c(c1)OCCO2	26.9µM*	-53.2%	23.1µM*	-0.6%	4.2%	-16.7%
Cc1cccc(C(=O)O/N=C(\N)c2ccc(Cl)cc2)c1	1.9µM*	.	?	0.398µM*	1.78µM*	?
Cc1cc(C(C)(C)C)ccc1OCCCCN1CCCC1	2.0%	-7.8%	12.4%	-1.2%	-1.1%	-1.8%
Cc1cc(C(=O)N/N=C/c2ccccc2Br)no1	21.3µM*	1.7%	?	20.5%	25.7%	4.1%
Cc1nc2ccccc2nc(=O)c1NNc1ccccc1	?	11.2µM*	?	?	?	9.2µM*!
NC(=O)CCCSc1nc2ccccc2[nH]1	-3.6%	-0.9%	3.6%	1.1%	-0.4%	-0.9%

Source: PubChem BioAssay
